Source: PubChem (National Center for Advancing Translational Sciences (NCATS))
An excerpt weighted towards active compounds, which were near 12% of everything screened.
JMJD2A Tudor inh = qHTS Assay for Inhibitors of JMJD2A-Tudor Domain; AID 504339, 2011; Potency, µM (titrated, usually from 114 µM), most hits filed as inhibitors; Lysine-specific demethylase 4A (Homo sapiens), O75164; 390,000 compounds, 4.4% hits; AlphaScreen JMJD2A-Tudor / H3K4me3 peptide binding; note: nearly all actives have a fitted effect of over 50% in size
Sfp PPTase inh = qHTS Assay for Inhibitors of Bacillus subtilis Sfp phosphopantetheinyl transferase (PPTase). 4'-phosphopantetheinyl transferase ffp (Bacillus subtilis), Q9F4F7. Biochemical Sfp PPTase activity, qHTS. Potency, µM, hits mostly inhibitors. 310,000 compounds, 3.5% hits;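 note: the enzyme is Sfp with the accession as filed and its product quenches rhodamine fluorescence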
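Compounds were incubated with enzyme (final 15 nM) for 15 min at room temperature before substrate addition started the reaction. Fluorescence at 525 nm excitation, 598 nm emission was recorded immediately and after 30 minutes.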
BAZ2B block = qHTS Assay for Inhibitors of BAZ2B. AID 504333, 2011. Potency, µM (doses to about 114 µM), usual class: inhibitors. 360,000 compounds, 4.4% hits. AlphaScreen BAZ2B-H3K14Ac peptide displacement; note: nearly all actives have a fitted effect of over 60% in size
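Protein-peptide AlphaScreen: BAZ2B 50 nM, b-H3K14Ac 50 nM, 1x PBS pH 7.4 + 0.01% Tween-20. Preincubation 30 min RT; cpd 30 min RT (top 110 uM); beads 20 min RT, light-protected.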
G9a inh = qHTS Assay for Inhibitors of Histone Lysine Methyltransferase G9a; Histone-lysine N-methyltransferase EHMT2 (Homo sapiens), Q96KQ7; G9a H3K9 monomethylation, AlphaScreen, 2 h; Potency, µM (highest dose often 102 µM), actives largely listed as inhibitors; 350,000 compounds, 8.8% hits; note: nearly all actives have a fitted effect of over 75% in size
Target sequence (Q96KQ7 913-1193 limits assumed): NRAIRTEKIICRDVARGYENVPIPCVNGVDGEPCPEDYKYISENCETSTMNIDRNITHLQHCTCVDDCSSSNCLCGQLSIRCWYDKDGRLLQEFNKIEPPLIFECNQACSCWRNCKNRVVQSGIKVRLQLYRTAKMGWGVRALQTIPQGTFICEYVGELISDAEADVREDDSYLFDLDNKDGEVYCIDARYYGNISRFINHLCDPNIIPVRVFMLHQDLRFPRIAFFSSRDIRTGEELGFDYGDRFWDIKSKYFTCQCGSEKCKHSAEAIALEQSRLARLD
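G9a (20 nM) was preincubated 15 min with compound, then reacted 2 h at room temperature with 500 nM biotin-H3K9 peptide and 20 µM SAM. Monomethyl-H3K9 detected by AlphaScreen using anti-H3K9me1 antibody.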
HP1b binding inh = HTS for Inhibitors of HP1-beta Chromodomain Interactions with Methylated Histone Tails; AlphaScreen HP1-beta / biotin-H3K9me3 peptide binding; 390,000 compounds, 0.56% hits; Potency, µM (series often up to 114 µM), hits mostly inhibitors; AID 540317, 2011; note: nearly all actives have a fitted effect of over 70% in size
Target sequence (P83916 whole entry, looked up): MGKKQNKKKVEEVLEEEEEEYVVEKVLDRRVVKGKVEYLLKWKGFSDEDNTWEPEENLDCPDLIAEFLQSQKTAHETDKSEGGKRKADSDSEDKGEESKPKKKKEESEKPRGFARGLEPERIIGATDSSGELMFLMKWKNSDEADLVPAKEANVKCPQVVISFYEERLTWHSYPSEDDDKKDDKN
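AlphaScreen: HP1-beta (50 nM) preformed 30 min with biotin-H3(1-18)K9me3 peptide (50 nM) in PBS pH 7.4, 0.01% Tween-20. Compound added for 30 min at RT, then streptavidin donor/nickel chelate acceptor beads (10 ug/mL) for 30 min.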
PLK1 PBD block = qHTS for Inhibitors of PLK1-PDB (polo-like kinase 1 - polo-box domain): Primary Screen; Plk1 PBD binding of FITC phosphopeptide, fluorescence polarization; AID 720504, 2013; Potency, µM, actives largely listed as inhibitors; Serine/threonine-protein kinase PLK1 (Homo sapiens), P53350; 360,000 compounds, 2.8% hits; note: series mostly up to about 57 µM; nearly all actives have a fitted effect of over 65% in size
Large screens that a line does not name were inactive. Calls come from the whole dose curve; as a rule, active = well fitted curve in the direction sought with a large enough effect; inconclusive = small, poorly fitted or top-dose-only effect, or another doubt; inactive = no such curve, though single readings can be large; an effect the other way counts as inactive or inconclusive.

COc1ccc(CNC(=O)/C=C/c2ccco2)cc1OC	Sfp PPTase inh 45µM, G9a inh 45µM
COc1ccc(C2=C(N3CCN(c4cccc(C)c4C)CC3)c3ccccc3C2=O)cc1	JMJD2A Tudor inh 5µM, BAZ2B block 2.2µM, G9a inh 3.2µM, HP1b binding inh inconclusive (no result: Sfp PPTase inh, PLK1 PBD block)
COc1ccc(C(=O)N2CCCC(Nc3ccc(C)c(C)c3)C2)cc1 (centres undefined)	JMJD2A Tudor inh inconclusive, BAZ2B block inconclusive
C=CCn1c(C)cc(C)c(C#N)c1=O	BAZ2B block inconclusive
Cc1ccccc1CSc1nc2cccnc2n1Cc1ccc(C(=O)NCCc2cccs2)cc1	G9a inh inconclusive (no result: Sfp PPTase inh, PLK1 PBD block)
c1ccc(-c2nc3ccccn3c2NC2CCCC2)nc1	JMJD2A Tudor inh inconclusive, Sfp PPTase inh 10µM, BAZ2B block 50.1µM
Nc1cc(N)nc(SCC(=O)NCc2ccco2)n1	BAZ2B block inconclusive
OC1CC2CCC(C1)N2CCCN1c2ccccc2Sc2ccc(Cl)cc21 (centres undefined)	JMJD2A Tudor inh inconclusive (no result: Sfp PPTase inh, BAZ2B block, G9a inh)
CCS(=O)(=O)C1=NSC2=NC(=O)/C(=C\c3ccc(OS(=O)(=O)c4ccccc4)c(OC)c3)C(=N)N21	JMJD2A Tudor inh 56µM, BAZ2B block 50µM, G9a inh 40µM, PLK1 PBD block 27µM
Cc1ccnc(SCC(=O)c2cccc([N+](=O)[O-])c2)n1	Sfp PPTase inh 50µM, G9a inh 22µM
COc1ccc(-n2c(CNC(=O)c3cc(OC)c(OC)c(OC)c3)n[nH]c2=S)cc1	JMJD2A Tudor inh 7.1µM, BAZ2B block inconclusive, G9a inh 8.9µM
CC(C)(C)C(=O)Nc1nc2c(s1)CN(Cc1ccccc1)CC2	G9a inh 17.8µM
COc1ccc(-n2c(-c3cccc(C)c3[N+](=O)[O-])n[nH]c2=S)cc1	JMJD2A Tudor inh inconclusive, G9a inh 3.2µM, HP1b binding inh inconclusive, PLK1 PBD block inconclusive
Cc1ccc(Sc2ncnc3onc(C)c23)cc1	PLK1 PBD block 18.9µM
Cc1ccc(/C([O-])=C(/C(=S)Nc2ccc(SC(F)F)cc2)[n+]2ccccc2)cc1[N+](=O)[O-]	JMJD2A Tudor inh inconclusive, Sfp PPTase inh 13µM, BAZ2B block inconclusive, G9a inh 22µM
Cc1cc(=O)oc2c3c(ccc12)OCN(Cc1ccccc1Cl)C3	none (no result: Sfp PPTase inh, PLK1 PBD block)
COc1ccc(-c2nc(N)n[nH]2)cc1OC	BAZ2B block inconclusive
CCCCn1c(N)c(N(CCOC)C(=O)CN2C(=O)c3ccccc3C2=O)c(=O)[nH]c1=O	none
COCCN1C(=O)N[C@@H](c2cccc(C(F)(F)F)c2)C(C(=O)OC)=C1C	JMJD2A Tudor inh inconclusive, PLK1 PBD block 29.9µM (no result: BAZ2B block, G9a inh)
COC(=O)C1=C(C)N(Cc2ccco2)C(=O)N[C@@H]1c1cccc(C(F)(F)F)c1	BAZ2B block inconclusive, G9a inh 89.1µM (no result: JMJD2A Tudor inh, HP1b binding inh, PLK1 PBD block)
O=C(NC(Cc1ccccc1)C(=O)O)/C(=C/c1ccc([N+](=O)[O-])cc1)NC(=O)c1ccc(Br)o1 (centres undefined)	none
CC(=O)c1cccc(NS(=O)(=O)c2ccc(-c3cc(C)no3)s2)c1	none
CC1CCCC(NC(=O)CCS(=O)(=O)c2ccc3c(c2)NC(=O)CS3)C1C (centres undefined)	JMJD2A Tudor inh inconclusive, PLK1 PBD block 29.9µM
CCc1ccc2c(c1)c1nnc(NN)nc1n2CC	JMJD2A Tudor inh inconclusive, BAZ2B block inconclusive, G9a inh inconclusive
Cc1ccc(OCCOc2cccc(Br)c2)c([N+](=O)[O-])n1	none
CC(C)C(=O)c1cc2c(cc1NC(=O)Nc1cccc3ccccc13)OCCO2	none (no result: JMJD2A Tudor inh, HP1b binding inh, PLK1 PBD block)
COc1ccc(Nc2nc(-c3cccc(Cl)c3)c3c(n2)-c2ccccc2OC3)cc1	none (no result: Sfp PPTase inh, PLK1 PBD block)
CC1C(c2ccc3c(c2)OCO3)c2cc3c(cc2OC1N1CCOCC1)OCO3 (centres undefined)	JMJD2A Tudor inh 18µM, HP1b binding inh inconclusive (no result: Sfp PPTase inh, BAZ2B block, G9a inh)
